The record followed here is PubChem BioAssay (Tox21).

The nature of assay [1]: qHTS assay to identify small molecule antagonists of the androgen receptor (AR) signaling pathway using the MDA cell line in the presence of 0.5 nM R1881 - cell viability counter screen (AID 1259242). Further: nearly all actives have a fitted effect of over 45% in size. In a few lines:
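Cytotoxicity toward MDA-kb2 cells is measured by CellTiter-Fluor live-cell protease fluorescence after 16 hr compound exposure at 37C in the presence of 0.5 nM R1881 stimulator.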

Assay [2] deals with Estrogen receptor (Homo sapiens) (UniProt P03372). Kind of assay: qHTS assay to identify small molecule antagonists of the estrogen receptor alpha (ER-alpha) signaling pathway using the BG1 cell line in the presence of 0.1 nM 17-beta-estradiol (AID 1259244). Further: nearly all actives have a fitted effect of over 50% in size. In outline: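 After 5 days in hormone-depleted medium (charcoal-stripped serum, no phenol red), VM7Luc4E2 cells were seeded, incubated 24 h, then co-treated with compound and 0.1 nM (final) estradiol for 22 h before luminescence detection.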

Assay [3] in a line: qHTS assay to identify small molecule HDAC inhibitors - cell viability counter screen (AID 1259365). Further: series mostly up to about 92 µM; nearly all actives have a fitted effect of over 50% in size. In a few lines:
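Wild-type HCT-116 cells were seeded at 1,500 per well, incubated overnight at 37 C, then exposed to compounds in DMSO for 2hr. Viability was read by CellTiter-Glo luminescence after 30min at room temperature.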

Assay [4] in a line: qHTS assay to identify small molecule agonists of the sonic hedgehog signaling (Shh) pathway - cell viability counter screen (AID 1259366). Further: nearly all actives have a fitted effect of over 50% in size. In outline: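 NIH/3T3-derived 3T3 Gli1-Luc cells (stable Gli1-responsive firefly luciferase reporter) were seeded, rested 4 hr at 37 C/5% CO2, then exposed to compounds in DMSO for 24 hr; viability was read by CellTiter-Fluor fluorescence in the same wells.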

Assay [5] can be described thus: qHTS assay to identify small molecule antagonists of the sonic hedgehog signaling (Shh) pathway - cell viability counter screen (AID 1259367). Further: nearly all actives have a fitted effect of over 55% in size. In outline:
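Seed 3T3 Gli1-Luc cells at 2,000 per well; incubate 4 hr; add compound in DMSO, then conditioned medium; incubate at 37C with 5% CO2; add CellTiter-Fluor after 23 hr; read fluorescence 1 hr later.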

Assay [6] in a line: qHTS assay to identify small molecule agonists of the sonic hedgehog signaling (Shh) pathway (AID 1259368; calls by dose curve; further: series mostly up to about 92 µM; nearly all actives have a fitted effect of over 15% in size). In a few lines: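 Steps: seed 3T3 Gli1-Luc cells, incubate 4 hr at 37 C, pin-transfer compounds in DMSO alongside a positive control, incubate 24 hr, add luciferase detection reagent, wait 30 min at room temperature, read luminescence.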
Assay [7] can be described thus: qHTS assay to identify small molecule antagonists of the sonic hedgehog signaling (Shh) pathway (AID 1259369; calls by dose curve; further: nearly all actives have a fitted effect of over 45% in size). In outline: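 Inhibition of Shh signalling is measured as reduced Gli1-response-element firefly luciferase output in an NIH/3T3-derived stable reporter clone stimulated with conditioned medium for 24hr.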
Assay [8] concerns the target Estrogen receptor beta (Homo sapiens) (UniProt Q92731). Put plainly: qHTS assay to identify small molecule antagonists of the estrogen receptor beta (ER-beta) signaling pathway (AID 1259378; active means well fitted inhibition curve with a large enough effect in the signal ratio in the repeat runs, not every such curve was filed as active; the % refers to the signal ratio). In a few lines:
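ER-beta-UAS-bla HEK293T cells in 2% charcoal-stripped FBS medium treated with compound plus 1nM final 17-beta-estradiol for 16 hr at 37C. Beta-lactamase reporter read by FRET substrate fluorescence after 2 hours at room temperature.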

Assay [9] is described as follows: qHTS assay to identify small molecule agonists of the androgen receptor (AR) signaling pathway in the presence of an antagonist - cell viability counter screen (AID 1259379). Further: nearly all actives have a fitted effect of over 25% in size. Further: potency means the concentration at half of the fitted maximal effect. In outline:
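Fluorescence from CellTiter-Fluor, added after 15 hr and read 1 hr later, gave cell viability. Cells were MDA-kb2 exposed to compounds (15 concentrations) in the presence of 3.0uM nilutamide at 37C, 0% CO2.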

Assay [10] is described as follows: qHTS assay to identify small molecule agonists of the estrogen receptor beta (ER-beta) signaling pathway - cell viability counter screen (AID 1259380). Further: nearly all actives have a fitted effect of over 30% in size. In outline:
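Same-well viability counter screen. Cells: ER-beta-UAS-bla HEK293T, plated 6 hr before compound, in 2% charcoal-stripped FBS. Compound exposure 16 hr, 37C; viability by CellTiter-Glo luminescence after 30 min at room temperature.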

Assay [11] in a line: qHTS assay to identify small molecule antagonists of the estrogen receptor beta (ER-beta) signaling pathway - cell viability counter screen (AID 1259382). Further: series mostly up to about 92 µM; nearly all actives have a fitted effect of over 55% in size. In outline: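 Following a 6 hr plating period, HEK293T cells carrying a UAS-driven beta-lactamase reporter under ER-beta control received compounds and 1nM E2 (final). After 16 hr at 37C and 2 hr substrate loading, CellTiter-Glo luminescence indicated viability.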

Assay [12] deals with Estrogen receptor (Homo sapiens) (UniProt P03372). Kind of assay: qHTS assay to identify small molecule agonists of the estrogen receptor alpha (ER-alpha) signaling pathway in the presence of an antagonist (AID 1259383; calls by dose curve; further: top concentration of the series differs between compounds; nearly all actives have a fitted effect of over 15% in size). In outline: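 Cells are hormone-deprived for 5 days (charcoal-stripped FBS, no phenol red), plated for 24hr, spiked with 10.0nM ICI-182,780, then dosed at 15 concentrations. After 22hr at 37C, ONE-Glo luminescence reports ERE-luciferase activity.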

Assay [13] in a line: qHTS assay to identify small molecule agonists or antagonists of the thyroid stimulating hormone receptor (TSHR) signaling pathway - wild type cell line counter screen (AID 1259384; calls by dose curve). In outline: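 Wild-type Hek293 cells, 800/well, 18 h at 37C, then compound with Ro20-1724 for 30 min RT. cAMP by HTRF (cAMP-d2/anti-cAMP cryptate), 1 h RT, fluorescence read. 15 concentrations, triplicates.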

A short description of assay [14]: qHTS assay to identify small molecule phospholipidosis (PLD) inducers (AID 1259344; active means well fitted curve in the direction sought with a large enough effect; an effect the other way counts as inactive or inconclusive). In outline: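 Quantitative HTS in HepG2: compound plus LipidTOX Red dye for 24 h, paraformaldehyde fixation with Hoechst 33342, widefield high-content imaging; amiodarone as positive and DMSO as negative control.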
The nature of assay [15]: qHTS assay to identify small molecule HDAC inhibitors (AID 1259364). Further: nearly all actives have a fitted effect of over 45% in size. Further: potency means the concentration at half of the fitted maximal effect. In a few lines: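 Homogeneous cell-based luminescent assay of endogenous class I/II HDAC activity; HCT-116 cells, 2 h compound exposure, 30 min HDAC-Glo development at RT.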
The target of assay [16] is Estrogen receptor beta (Homo sapiens) (UniProt Q92731). Put plainly: qHTS assay to identify small molecule agonists of the estrogen receptor beta (ER-beta) signaling pathway (AID 1259377; active means well fitted activation curve with a large enough effect in the signal ratio in the repeat runs, not every such curve was filed as active; the % refers to the signal ratio). In outline:
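ER-beta-UAS-bla HEK293T (GripTite) cells carrying a UAS-driven beta-lactamase reporter, in medium with 2% charcoal-stripped FBS, were exposed to compounds for 16 hr at 37C; LiveBLAzer B/G FRET substrate was then added and fluorescence read after 2 hours at room temperature.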

In assay [17] the target is Thyrotropin receptor (Homo sapiens) (UniProt P16473). Put plainly: qHTS assay to identify small molecule antagonists of the thyroid stimulating hormone receptor (TSHR) signaling pathway (AID 1259385; calls by dose curve; further: nearly all actives have a fitted effect of over 20% in size). In a few lines:
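TSHR-HEK293 cells (800/well) plated 18 h, then compounds with Ro20-1724 and TSH at 1.5 ng/mL final, 30 min at room temperature. cAMP quantified by HTRF (cAMP-d2/anti-cAMP-cryptate, 1 h); 15 concentrations in triplicate.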

Assay [18] deals with Androgen receptor (Homo sapiens) (UniProt P10275). Kind of assay: qHTS assay to identify small molecule antagonists of the androgen receptor (AR) signaling pathway using the MDA cell line in the presence of 0.5 nM R1881 (AID 1259243). Further: nearly all actives have a fitted effect of over 50% in size. Further: potency means the concentration at half of the fitted maximal effect. In outline: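 Steps: seed MDA-kb2 cells, incubate 5 hr at 37C; pin-transfer compounds in DMSO; add R1881 to 0.5 nM final; incubate 16 hr; add ONE-Glo, wait 30 min at room temperature; read luminescence.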

For assay [19] the target is unchanged. Put plainly: qHTS assay to identify small molecule agonists of the androgen receptor (AR) signaling pathway in the presence of an antagonist (AID 1259381; calls by dose curve; further: nearly all actives have a fitted effect of over 15% in size). In outline: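 Cells are MDA-kb2 (human breast carcinoma, MMTV-luc, AR/GR responsive). Nilutamide is present at 3.0uM final throughout; compounds are added at 15 concentrations and incubated 16hr at 37C before ONE-Glo luminescence detection.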

Results filed as inconclusive are left out. Active and inactive are the calls of the source. Unless noted, the call rests on the fitted dose curve; in most records, active means well fitted curve in the direction sought with a large enough effect in the repeat runs; inconclusive means weak or mixed curves; inactive means no such curve, though single readings can be large; an effect the other way counts as inactive or inconclusive.

Androgen receptor (Homo sapiens), sequence (P10275 whole entry, looked up): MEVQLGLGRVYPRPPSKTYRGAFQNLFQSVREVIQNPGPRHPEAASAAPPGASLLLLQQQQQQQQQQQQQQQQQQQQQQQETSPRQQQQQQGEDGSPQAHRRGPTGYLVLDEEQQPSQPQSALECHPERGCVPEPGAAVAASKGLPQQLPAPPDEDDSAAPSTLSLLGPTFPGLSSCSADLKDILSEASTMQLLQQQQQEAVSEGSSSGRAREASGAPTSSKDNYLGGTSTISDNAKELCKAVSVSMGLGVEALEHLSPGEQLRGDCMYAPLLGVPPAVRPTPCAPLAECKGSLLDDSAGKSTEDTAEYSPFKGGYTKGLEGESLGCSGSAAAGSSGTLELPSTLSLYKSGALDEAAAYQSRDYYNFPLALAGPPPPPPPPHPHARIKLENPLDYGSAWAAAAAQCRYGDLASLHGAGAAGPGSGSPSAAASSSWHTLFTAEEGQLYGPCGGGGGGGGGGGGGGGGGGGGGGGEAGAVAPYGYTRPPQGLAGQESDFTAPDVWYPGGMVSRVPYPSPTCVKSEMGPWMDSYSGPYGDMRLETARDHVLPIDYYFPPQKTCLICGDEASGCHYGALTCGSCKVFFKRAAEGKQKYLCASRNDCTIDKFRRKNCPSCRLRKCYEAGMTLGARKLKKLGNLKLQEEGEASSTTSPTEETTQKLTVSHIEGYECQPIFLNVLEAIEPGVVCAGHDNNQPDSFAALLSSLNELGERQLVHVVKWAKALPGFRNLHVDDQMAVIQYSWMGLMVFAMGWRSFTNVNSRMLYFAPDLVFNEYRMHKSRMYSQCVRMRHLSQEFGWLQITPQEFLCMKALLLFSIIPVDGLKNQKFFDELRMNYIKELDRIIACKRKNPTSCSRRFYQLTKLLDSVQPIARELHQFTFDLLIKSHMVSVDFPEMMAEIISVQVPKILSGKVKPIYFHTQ
Estrogen receptor (Homo sapiens), sequence (P03372 whole entry, looked up): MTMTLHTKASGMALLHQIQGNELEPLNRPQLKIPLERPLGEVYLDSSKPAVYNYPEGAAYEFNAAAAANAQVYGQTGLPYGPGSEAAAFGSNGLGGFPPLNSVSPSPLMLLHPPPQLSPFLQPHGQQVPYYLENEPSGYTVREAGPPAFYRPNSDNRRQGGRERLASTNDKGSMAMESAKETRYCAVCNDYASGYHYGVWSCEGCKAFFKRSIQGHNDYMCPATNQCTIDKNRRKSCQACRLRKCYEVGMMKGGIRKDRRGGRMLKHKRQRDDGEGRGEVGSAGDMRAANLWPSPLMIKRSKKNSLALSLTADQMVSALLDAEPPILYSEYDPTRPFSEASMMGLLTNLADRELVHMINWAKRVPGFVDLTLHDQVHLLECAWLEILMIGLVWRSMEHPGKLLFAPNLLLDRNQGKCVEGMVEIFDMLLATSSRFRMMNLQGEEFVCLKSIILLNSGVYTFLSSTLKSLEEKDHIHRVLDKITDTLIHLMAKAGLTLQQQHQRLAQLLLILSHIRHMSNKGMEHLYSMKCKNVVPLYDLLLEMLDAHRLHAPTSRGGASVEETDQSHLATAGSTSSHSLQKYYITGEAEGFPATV
Estrogen receptor beta (Homo sapiens), sequence (Q92731 whole entry, looked up): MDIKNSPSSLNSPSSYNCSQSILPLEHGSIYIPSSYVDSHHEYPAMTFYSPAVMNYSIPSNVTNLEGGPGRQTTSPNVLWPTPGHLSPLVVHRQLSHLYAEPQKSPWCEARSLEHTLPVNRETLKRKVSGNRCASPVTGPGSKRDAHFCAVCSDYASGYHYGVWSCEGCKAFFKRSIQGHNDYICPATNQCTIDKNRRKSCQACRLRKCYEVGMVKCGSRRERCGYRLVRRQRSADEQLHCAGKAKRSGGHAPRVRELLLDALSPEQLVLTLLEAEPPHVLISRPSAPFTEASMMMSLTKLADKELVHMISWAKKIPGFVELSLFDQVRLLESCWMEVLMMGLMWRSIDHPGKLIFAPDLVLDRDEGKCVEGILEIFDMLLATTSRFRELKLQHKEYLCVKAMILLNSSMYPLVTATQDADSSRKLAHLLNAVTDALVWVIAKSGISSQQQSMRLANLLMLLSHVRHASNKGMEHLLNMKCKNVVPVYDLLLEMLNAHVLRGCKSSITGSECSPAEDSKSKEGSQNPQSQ
Thyrotropin receptor (Homo sapiens), sequence (P16473 whole entry, looked up): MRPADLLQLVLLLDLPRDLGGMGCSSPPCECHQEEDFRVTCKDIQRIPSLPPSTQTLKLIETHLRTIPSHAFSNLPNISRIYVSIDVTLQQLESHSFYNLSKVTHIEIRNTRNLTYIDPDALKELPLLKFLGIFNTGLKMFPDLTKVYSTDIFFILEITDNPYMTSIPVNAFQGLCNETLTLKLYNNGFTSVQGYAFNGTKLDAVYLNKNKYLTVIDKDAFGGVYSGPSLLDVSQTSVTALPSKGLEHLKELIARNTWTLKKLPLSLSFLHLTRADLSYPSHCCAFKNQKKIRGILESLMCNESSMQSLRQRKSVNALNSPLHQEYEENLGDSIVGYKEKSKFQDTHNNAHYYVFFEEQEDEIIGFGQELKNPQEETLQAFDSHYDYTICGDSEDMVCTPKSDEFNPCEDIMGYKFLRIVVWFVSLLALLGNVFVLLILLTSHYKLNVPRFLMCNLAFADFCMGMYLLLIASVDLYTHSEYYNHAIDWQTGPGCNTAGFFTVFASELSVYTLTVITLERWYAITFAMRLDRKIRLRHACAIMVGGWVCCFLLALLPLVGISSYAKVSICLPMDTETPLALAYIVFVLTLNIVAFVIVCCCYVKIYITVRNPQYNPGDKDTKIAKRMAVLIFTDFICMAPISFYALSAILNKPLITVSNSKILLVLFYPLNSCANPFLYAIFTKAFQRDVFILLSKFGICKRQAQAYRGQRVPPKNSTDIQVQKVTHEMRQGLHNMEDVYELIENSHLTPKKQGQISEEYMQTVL

Consider `ClC(Cl)(Cl)c1ccc(C(Cl)(Cl)Cl)cc1`, for which the Potency entry in [1], in [2], in [4], in assay [5], in assay [7] and in assay [8] was “inactive” each time. The Potency result in assay [9], in assay [10], in assay [11], in [12] and in assay [13] was “inactive” in each case. Moreover, the molecule was called inactive in assay [3] and in assay [6].

For `CC(C(=O)O)c1ccc(-c2ccccc2)c(F)c1` (stereo not given), the Potency entry in assay [2], in assay [14], in [4], in assay [5], in [7] and in assay [8] was “inactive” in each case. For the same molecule, the Potency entry in [9], in assay [10] and in assay [12] was “inactive” each time. Besides, the Potency in [15] is 43.3 µM (active). For the same molecule, the call in assay [3] and in assay [6] was inactive.

Regarding `CC(=O)NCCCS(=O)(=O)O`, the Potency entry in assay [1], in [2], in assay [14], in [15], in assay [4] and in assay [5] was “inactive” throughout. The Potency entry in assay [7], in assay [16], in assay [8], in assay [9], in assay [10] and in assay [13] was “inactive” throughout. For the same molecule, the Potency entry in assay [17] was “inactive”. For the same molecule, the outcome in assay [3] and in assay [6] was inactive.

Regarding `CCCCCCCCCC=O`, the Potency entry in assay [2], in assay [15], in assay [4], in assay [5], in assay [7] and in [16] was “inactive” in each case. Besides, the Potency result in assay [9], in assay [10], in [11], in assay [12], in [13] and in [17] was “inactive” each time. Besides, the molecule was classed as inactive in assay [6].

For `Cn1c(=O)c2c(ncn2CC(O)CO)n(C)c1=O` (stereo not given), the Potency result in assay [1], in [2], in assay [14], in assay [15], in assay [4] and in assay [5] was “inactive” in each case. For the same molecule, the Potency result in assay [7], in assay [16], in assay [9], in assay [12], in assay [13] and in assay [17] was “inactive” each time. Also, in assay [6], the molecule was classed as inactive.

For the molecule `c1ccc(OCc2ccc(CCCN3CCOCC3)cc2)cc1`, the Potency in assay [18] and in assay [9] was 29.8 µM (active) each time. Besides, the Potency entry in [14], in assay [4], in assay [5], in assay [16], in assay [8] and in assay [10] was “inactive” throughout. For the same molecule, the Potency result in assay [19], in [11], in assay [12], in assay [13] and in assay [17] was “inactive” each time. The molecule was classed as inactive in [6].

Turning to `CC1=CCC(C(C)C)C=C1` (stereo not given), the Potency result in [1], in [2], in assay [15], in assay [4], in assay [5] and in assay [7] was “inactive” each time. Also, the Potency entry in [9], in assay [10], in assay [11] and in assay [12] was “inactive” in each case. Also, the molecule was classed as inactive in assay [3] and in [6].

For the molecule `O=C(O)[C@@H]1[C@H]2C[C@H]3c4[nH]c5ccccc5c4CCN3C[C@@H]2CC[C@@H]1O`, the Potency result in assay [18], in assay [2], in [14], in [15], in [4] and in assay [5] was “inactive” throughout. The Potency result in assay [7], in [9], in assay [10], in assay [19], in [11] and in assay [12] was “inactive” throughout. The Potency entry in assay [13] and in assay [17] was “inactive” in each case. The outcome in assay [3] and in assay [6] was inactive.

For the molecule `O=C(c1ccc(O)cc1)c1ccc(O)cc1`, the Potency result in assay [1], in [2], in assay [4], in assay [8], in assay [9] and in [10] was “inactive” throughout. The Potency entry in assay [19], in assay [11] and in assay [17] was “inactive” throughout.

In the case of `CCOC(=O)C1=C(C)NC(C)=C(C(=O)OC)C1c1cccc([N+](=O)[O-])c1` (stereo not given), the Potency entry in assay [2], in assay [14], in [15], in assay [5], in assay [8] and in [9] was “inactive” throughout. Further, the Potency entry in assay [10], in assay [11], in [12], in assay [13] and in assay [17] was “inactive” each time. Moreover, the molecule was classed as inactive in assay [3] and in [6].
